D1 agonist – human D1 receptor agonism | P21728 | HEK293 T-REx D1 cells, calcium flux, agonist mode | activation, % at 2 µM | 360,000 tested, 1% active; in the data active = activation above about 30%
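Agonism was scored from calcium flux recorded over 180 s (1 read/s) after pintool compound addition, following a 10-cycle baseline. Cells were inducible force-coupled HEK293 TREx D1, plated overnight at 30 C and loaded with no-wash calcium dye.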
DRD3 antagonist – antagonists of human D3 dopamine receptor | P35462 | D3R cells, DiscoveRx beta-arrestin luminescence, antagonist mode; active compounds read low | max response, negative = inhibition, % | 360,000 tested, 2.5% active | AID 652054; in the data active = max response below about -50%
Target sequence (P35462 whole entry, looked up): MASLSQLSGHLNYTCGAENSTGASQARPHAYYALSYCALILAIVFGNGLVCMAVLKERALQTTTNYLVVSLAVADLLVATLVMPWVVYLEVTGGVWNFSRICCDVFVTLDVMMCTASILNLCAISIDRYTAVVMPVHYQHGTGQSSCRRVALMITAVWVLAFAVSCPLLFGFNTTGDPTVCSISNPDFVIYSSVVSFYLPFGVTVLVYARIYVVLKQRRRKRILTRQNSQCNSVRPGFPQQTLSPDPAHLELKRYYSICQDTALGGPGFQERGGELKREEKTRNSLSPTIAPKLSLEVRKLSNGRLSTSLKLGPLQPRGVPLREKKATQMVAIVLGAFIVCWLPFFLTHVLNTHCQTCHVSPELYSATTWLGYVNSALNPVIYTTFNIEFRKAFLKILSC
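Cells plated overnight at 1500 cells/well, then exposed to library compounds with dopamine controls for 90 minutes at 37 degrees C. DiscoveRx reagent added for 30–60 minutes at room temperature; luminescence read, quantitative HTS format.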
D1 PAM – enhances dopamine response at the human D1 receptor; HEK293 TREx D1 cells, calcium flux, dopamine EC20 potentiation; potentiation, % at 10 µM; 360,000 tested, 0.036% active; AID 504651; in the data active = potentiation above about 30%
D1 antagonist – antagonists of human D1 dopamine receptor. P21728. HEK293 TREx D1 cells, calcium flux, dopamine EC80; active compounds read low. activity change, negative = inhibition, % at 10 µM. 360,000 tested, 3.2% active. AID 504652; in the data active = activity change below about -30%
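After overnight tetracycline induction at 30 C, force-coupled D1 HEK293 cells took up a no-wash calcium dye at room temperature. Compounds were added and monitored 180 s, and the response to EC80 dopamine was then recorded.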
ERG-DNA inh – inhibitors of human ERG Ets domain-DNA interaction; P11308; fluorescence polarization, His-ERG Ets domain / labelled DNA; Potency, µM (highest dose often 76.9 µM), hits mostly inhibitors; 370,000 tested, 0.028% active; active = well fitted inhibition curve with a large enough effect in the polarisation, with a control signal flat; the % refers to the polarisation;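 also: polarization taken with two DNA probes labelled with fluorescein and Texas red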
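His-tagged ERG Ets domain (1 uM in the protein solution; 300mM KCl, 50mM Tris-HCl, 1mM EDTA, 1mM DTT, pH 7.5) received compound, then a probe mix of 5 nM fluorescein-DNA and 100nM Texas-615-DNA. Fluorescence polarization was read for both dyes.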
D3 ag – D3 dopamine receptor (human) agonism | P35462 | D3R DiscoveRx beta-arrestin cells, luminescence, 90 min | max activation, % | 410,000 tested, 0.58% active | AID 652048; in the data active = max activation above about 30%
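Agonist mode: compounds and dopamine controls were applied to plated cells for 90 min at 37 degrees C after an overnight attachment at 1500 cells/well. Luminescent read-out followed 30 - 60 minutes at room temperature with DiscoveRx detection reagent.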
Of the large screens only hits and unclear results are named; the others gave an inactive call; ! = not active in a repeat. A selection: hits, their analogues and other compounds. The true share with any hit is near 6.1%.

CCN(CC)S(=O)(=O)c1ccc2nc(NC(=O)c3cncc(Br)c3)sc2c1	D1 agonist 30.6 (no result: DRD3 antagonist)
CCCOc1ccc(NC(=O)CC2C(=O)N(c3ccc(Cl)cc3)C(=O)N2CCc2ccncc2)cc1 (stereo unspecified)	D1 antagonist -35 (no result: DRD3 antagonist)
N#Cc1ccc(NC(=O)Nc2cccc(C#N)c2)cc1	D1 agonist 32, D1 antagonist -63
CCN(CC)c1ccc(-n2c(C)cc(C=O)c2C)cc1	D1 antagonist -32
Cc1ccc(NC(=O)c2ccc(S(=O)(=O)N3CCOCC3)cc2)cc1	none
COc1ccccc1COC(=O)C(NC(=O)c1ccc(C)cc1)C(C)C (stereo unspecified)	D1 antagonist -32
COC(=O)c1cnc(NC(=O)C2(C)CCN2C(=O)C(C)C)s1 (stereo unspecified)	none (no result: D1 agonist, D1 PAM, D1 antagonist, ERG-DNA inh)
COc1ccc(OCC(=O)Nc2cc(-c3nn(C)c(=O)c4ccccc34)ccc2OC)cc1	DRD3 antagonist -62.5
CCOc1ccc(/C=C/C(O)=C2/C(=O)N(C)C3(C)CC2c2ccccc2O3)cc1OC (stereo unspecified)	none
Nc1[nH]c(=S)[nH]c(=O)c1-c1ccccc1	DRD3 antagonist -56
CC(C)[C@H](NC(=O)c1ccccc1)C(=O)OCC(=O)N1CCCCCC1	none
COc1cccc(NC(=O)C2(C)CCCN2C(=O)C(C)C)c1OC (stereo unspecified)	D3 ag 75 (no result: D1 agonist, D1 PAM, D1 antagonist, ERG-DNA inh)
CCOc1cc(CNCCO)cc(Br)c1OCc1ccccc1	none (no result: D1 antagonist)
Clc1ccc(-c2csc(NNC3=NCCCCC3)n2)cc1	DRD3 antagonist -78.4
S=c1[nH]ncn1/N=C/c1ccccc1	D1 antagonist -30
CC1(C)OC(C)(C)/C(=C\c2ccc(OCC(N)=O)cc2)C1=O	D1 antagonist -66
CCc1ccc(NC(=O)c2nnn(Cc3cccc(C(F)(F)F)c3)c2N)cc1	none (no result: DRD3 antagonist)
CCc1nc2ccccc2n1CCCCOc1ccc(Cl)cc1	none (no result: DRD3 antagonist)
O=C(CCc1ccccc1)Nc1ccnn1C1CCN(C/C=C/c2ccccc2)CC1	DRD3 antagonist inconclusive
Cc1ccsc1/C=N/Nc1nc2ccccc2s1	none
CCOC(=O)C(=O)Nc1ccc(Oc2ccccc2)cc1	D1 antagonist -33
COc1cc(O)c(C(CCN2CCN(c3ccccc3)CC2)c2ccc(N(C)C)cc2)c(OC)c1 (stereo unspecified)	D1 antagonist -80.1
COc1ccc(NC(=O)c2sc3nc(C)c(C(=O)Nc4ccc(C)cc4C)c(-c4ccccc4Cl)c3c2N)cc1	none (no result: DRD3 antagonist)
O=C(CSCC(=O)N1CCCCC1)Nc1nc(-c2ccccc2)c(-c2ccccc2)s1	DRD3 antagonist -51.2
CC(C)[C@H](NC(=O)C1CCN(S(=O)(=O)c2ccccc2)CC1)C(=O)NCc1ccncc1	none
COC(=O)c1ccn(CSc2cc(Cl)ccc2Cl)n1	none
COc1ccc(C(O)c2nc(-c3ccccc3)cs2)cc1 (stereo unspecified)	D3 ag 63 (no result: D1 agonist, D1 PAM, D1 antagonist, ERG-DNA inh)
CCCNC(=O)COC(=O)c1ccccc1C(=O)N(C)C1CCCCC1	none
COc1ccc(NC(=O)CCS(=O)(=O)c2ccc(Cl)cc2)cc1	none
CCOC(=O)C(=CNc1ccc(-c2ccco2)c(Cl)c1)C(=O)OCC	D3 ag 37.8
Cn1c(=O)[nH]c(=O)c2c1nc(SCCN1CCCCC1)n2CCCc1ccccc1	DRD3 antagonist -68.2
CN(c1ccccc1)S(=O)(=O)c1ccc(NC(=O)c2nc(S(C)(=O)=O)ncc2Cl)cc1	DRD3 antagonist -108, D1 antagonist -47
Cc1ccc(S(=O)(=O)Nc2ccc(N(C)C)cc2)cc1	none
COc1ncccc1C(=O)N1CCC(n2nccc2NC(=O)CC(C)C)CC1	DRD3 antagonist -52
Cc1ccccc1Cn1ccn(-c2ccc(F)c(F)c2)c(=O)c1=O	D3 ag 69 (no result: DRD3 antagonist)
CC1=CC=CC2=NC(=O)CC(C)(C(=O)N(CC(=O)NC3CCCC3)c3ccc(F)cc3)N12 (stereo unspecified)	D1 antagonist -34.2
Cc1cccc(N2C(=O)c3cccc4c(N(C)CCO)ccc(c34)C2=O)c1	D1 agonist 200.3
Cn1c(=O)c2nc3ccc(NC(=O)C(F)(F)F)cc3nc2n(C)c1=O	none (no result: DRD3 antagonist)
O=c1nc2ccccc2c2n1CC(CN1CCN(C(c3ccccc3)c3ccccc3)CC1)N2 (stereo unspecified)	DRD3 antagonist -77
COc1cc(Cn2c(=O)oc3ccc(C)cc32)ccc1OC(C)C	D1 antagonist -33
COc1ccccc1NC(=S)NC1CCCCC1	none
CN1CCN(c2ccc(NC(=O)Cc3ccccc3)cc2)CC1	D1 antagonist -39.5
COc1ccc(C2=C(C)C(N3CCC(C(=O)NCc4ccc(C)o4)CC3)=NS2(=O)=O)cc1	none (no result: DRD3 antagonist)
Cc1nc(-c2ccc(S(=O)(=O)Nc3ccccc3C)cc2)co1	none
O=C(COC(=O)c1cccnc1Cl)NC1CCCCCC1	none (no result: D1 agonist, D1 PAM, D1 antagonist)
COC(=O)CCCCNC(=O)Nc1ccccc1	none
Cc1ccnc2nc(C(=O)OCCOc3ccc(Cl)cc3)nn12	D1 antagonist -36.7
CN(C)CCN1C(=O)c2ccccc2N(C)c2ccccc21	none (no result: D1 agonist, DRD3 antagonist, D1 PAM, D1 antagonist, ERG-DNA inh)
COc1ccc(S(=O)(=O)NCC(=O)N(CC(=O)NC(C)(C)C)Cc2cccs2)cc1	none
O=C(c1ccncc1)c1ccc(N2CCN(C3CC(=O)N(Cc4cccs4)C3=O)CC2)cc1 (stereo unspecified)	D1 antagonist -39
COc1ccc(S(=O)(=O)n2[nH]c(=O)c(CCO)c2C)cc1	none
Cc1cc(C)c(S(=O)(=O)N/N=C/c2ccc3c(c2)OCO3)c(C)c1	DRD3 antagonist -71, D1 antagonist -72
Cn1ncc(Br)c1C(=O)Nc1c(F)c(F)cc(F)c1F	none
NC(=O)C1=C[C@H](c2ccc(C(F)(F)F)cc2)C[C@H](OCc2ccc(CO)cc2)O1	none
Cc1cccc(C)c1NC(=O)c1nc(SC(C)C)ncc1Cl	D3 ag 45 (no result: DRD3 antagonist)
O=C(Cc1ccccc1Cl)Nc1nc2ccccc2[nH]1	none
